According to PubChem BioAssay (NCI):
The panel holds about 83,000 compounds, 20% with a hit somewhere; the sample as a whole holds those more often.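 Step 1: grow cells in 96-well plates. Step 2: add test compound at a single concentration. Step 3: incubate 48 h. Step 4: record percent growth.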 Active and inactive are the calls of the source. Rule for the calls: active = growth percent below 10; inactive = the rest.

How the values were obtained:
Assay in all cases: NCI-60 one-dose screen, 48 h (100 = growth as untreated, 0 = no growth, -100 = all killed)
Settings in all cases: 10 µM unless noted
[1] = tested on: NCI-H226 lung
[2] = tested on: NCI-H322M lung
[3] = tested on: HOP-62 NSCLC
[4] = tested on: NCI-H460 lung
[5] = tested on: HOP-92 NSCLC
[6] = tested on: NCI-H522 lung
[7] = tested on: A549/ATCC NSCLC
[8] = tested on: 786-0 renal
[9] = tested on: COLO 205 colon
[10] = tested on: DU-145 prostate
[11] = tested on: K-562 leukemia
[12] = tested on: MALME-3M melanoma
[13] = tested on: MDA-MB-231 breast
[14] = tested on: RXF 393 renal
[15] = tested on: SF-268 CNS
[16] = tested on: SF-295 CNS
[17] = tested on: SF-539 CNS
[18] = tested on: UACC-257 melanoma
[19] = tested on: M14 melanoma

Measured: growth

CCN1C(=O)N(CC)C2C1NN=c1s/c(=C\c3cccc([N+](=O)[O-])c3)c(=O)n12 (stereo not given)
active: [4] 5.14% | [6] -4.92% | [9] 1.16% | [10] 8.55% | [17] -4.28%
inactive: [1] 58.2% | [2] 45.5% | [3] 40% | [5] 55.2% | [7] 20.2% | [8] 25% | [11] 10.5% | [12] 47.4% | [13] 12.4% | [14] 31.4% | [15] 54% | [16] 15% | [18] 59.7% | [19] 12.2%

CC(C)CCC[C@@H](C)[C@H]1CC[C@H]2[C@@H]3CC=C4C[C@@H](C(C(=O)O)C(=O)O)CC[C@]4(C)[C@H]3CC[C@]12C
active: [1] -62.9% | [2] -0.312% | [3] -54.8% | [5] 8.17% | [6] -28.7% | [7] -51.7% | [8] -58.6% | [9] -91.1% | [10] -83.5% | [11] -48.3% | [12] -43% | [13] -28.2% | [14] -49.8% | [15] -24.6% | [16] -61.2% | [17] -27.3% | [18] -49.8% | [19] -72.9%

CCn1cc(C(=O)N/N=C/c2cccs2)c(=O)c2cc(F)c(N3CCNC(C)C3)c(F)c21 (stereo not given)
inactive: [1] 76% | [2] 84.1% | [3] 72.4% | [4] 23.6% | [5] 53.8% | [6] 71.1% | [7] 44% | [8] 67.8% | [10] 48.3% | [13] 41% | [14] 16.2% | [15] 79.1% | [16] 85.3% | [17] 84.2% | [18] 108% | [19] 49.4%
active: [9] -41.7% | [11] -39% | [12] -36.7%

COc1ccc(-c2nn(-c3ccccc3)cc2/C=C2/SC(=S)N(C)C2=O)cc1
inactive: [1] 55.1% | [2] 60.8% | [3] 25.3% | [4] 11.2% | [5] 74.7% | [6] 91.2% | [7] 36.8% | [9] 64.4% | [10] 90.7% | [11] 56.9% | [12] 88.4% | [13] 63% | [14] 96.5% | [15] 99.2% | [16] 51.4% | [17] 70.3% | [18] 29.4% | [19] 97.3%
active: [8] 1.33%

O=C1/C(=C/c2ccc(Cl)c(Cl)c2)CN(C(=O)C(Cl)Cl)C/C1=C\c1ccc(Cl)c(Cl)c1
active: [1] -31.2% | [2] -22.8% | [3] -21.8% | [4] -55.8% | [5] -53% | [6] -35.1% | [7] 7.18% | [8] -90.7% | [9] -47.1% | [10] -76.1% | [11] 0.245% | [12] -57.6% | [13] -34.2% | [14] -80% | [15] -64.7% | [16] -79.7% | [17] -93.2% | [18] -11.4% | [19] -66.9%

O=[N+]([O-])c1ccc(S(=O)(=O)N2CCN(C3=NS(=O)(=O)c4ccccc4N3c3ccccc3)CC2)cc1
active: [5] -0.794%
inactive: [1] 104% | [2] 99.6% | [3] 99.7% | [6] 94.5% | [7] 96.3% | [8] 96.7% | [9] 117% | [10] 117% | [11] 84.9% | [12] 106% | [13] 99.2% | [14] 91.7% | [15] 101% | [16] 91.2% | [17] 103% | [18] 101% | [19] 113%

CCc1ccc(C(=O)/C=C/C23c4ccccc4C(c4ccccc42)C2C(=O)NC(=O)C23)cc1 (stereo not given)
inactive: [1] 42.3% | [2] 15.8% | [7] 21.5% | [10] 12.6% | [15] 26.5% | [16] 12.9% | [17] 11% | [18] 27.8%
active: [3] -3.98% | [4] 5.14% | [5] -17% | [6] -12.6% | [8] -12.8% | [9] -25.9% | [11] 8.82% | [12] -59.9% | [13] 9.93% | [14] -48.7% | [19] -8.91%

O=[N+]([O-])C1C(c2ccccc2)C12c1ccccc1-c1ccccc12 (stereo not given)
active: [4] -14.3% | [6] -13.8% | [8] 4.98% | [10] -36.8% | [11] -12.5% | [13] 6.89% | [14] -21.8% | [16] -23.1% | [17] -12.2% | [19] -10.2%
inactive: [1] 15% | [2] 29.3% | [3] 34.2% | [9] 14.9% | [12] 59.4% | [15] 29.3% | [18] 40.9%

C=C(C)[C@@H]1CC[C@]2(C(=O)OC)CC[C@]3(C)[C@H](CC[C@@H]4[C@@]5(C)C/C(=C/NC(N)=S)C(=O)C(C)(C)[C@@H]5CC[C@]43C)[C@@H]12
inactive: [1] 86.3% | [2] 101% | [3] 97.5% | [4] 88.9% | [5] 90.4% | [6] 88.2% | [7] 76.5% | [8] 108% | [9] 110% | [10] 86.3% | [11] 73.6% | [12] 119% | [13] 98.5% | [14] 99.8% | [15] 95.8% | [16] 99.4% | [17] 85.6% | [18] 100% | [19] 87.9%

O=C(CCc1nnc(Cn2cnc3nc[nH]c3c2=O)o1)c1nc2ncccc2[nH]1
inactive: [1] 101% | [2] 92.3% | [3] 97.3% | [4] 105% | [5] 104% | [6] 94.3% | [7] 98.1% | [8] 93.7% | [9] 104% | [10] 108% | [11] 99.7% | [12] 97.5% | [13] 94.7% | [14] 102% | [15] 96.1% | [16] 101% | [17] 95% | [18] 105% | [19] 96.5%

O=[N+]([O-])c1ccc(-c2nc(N3CCOCC3)c3c4c(sc3n2)CCCC4)cc1
inactive: [1] 85% | [2] 96.3% | [3] 82.4% | [4] 107% | [5] 111% | [6] 79.3% | [7] 95.7% | [8] 93% | [9] 90.9% | [10] 113% | [11] 99.6% | [12] 89.2% | [13] 81% | [14] 104% | [15] 94.8% | [16] 87.4% | [17] 102% | [18] 92.7% | [19] 85.6%

O=C1NCCC12CCN(c1c(Cl)cncc1-c1ccc(O)cc1)CC2
inactive: [1] 83.9% | [2] 103% | [3] 112% | [4] 104% | [5] 114% | [6] 78% | [7] 94.6% | [8] 100% | [9] 105% | [10] 108% | [11] 97.9% | [12] 117% | [13] 102% | [14] 87.9% | [15] 82.5% | [16] 101% | [17] 83.7% | [18] 86.7% | [19] 114%

CCOC(=O)Cn1c(O)c(N=Nc2ccc(S(N)(=O)=O)cc2)c2cc(Br)ccc21
inactive: [1] 85.9% | [2] 77.7% | [3] 65% | [4] 44.1% | [5] 96.4% | [6] 70.8% | [7] 30.7% | [8] 99.2% | [9] 58% | [10] 78.7% | [11] 65.4% | [12] 79.5% | [13] 67.6% | [14] 43.3% | [15] 97.2% | [16] 96.8% | [17] 16% | [18] 96.3% | [19] 87.8%

CCN(CC)c1ccc(/C=C/C(=O)c2ccc(Nc3nc(Nc4ccccc4)nc(Nc4ccccc4)n3)cc2)cc1
active: [16] 1.72%
inactive: [1] 63.8% | [2] 62.4% | [3] 50.8% | [4] 24.8% | [5] 24.2% | [6] 46.8% | [7] 37.6% | [8] 61.8% | [9] 27.9% | [10] 51.6% | [11] 22.5% | [12] 43.2% | [13] 52.8% | [14] 10.6% | [15] 62.1% | [17] 61.2% | [18] 73.1% | [19] 54.1%

C=C1C(=O)O[C@H]2[C@H]1CC/C(COC(=O)CCSCCC(=O)OC/C1=C/CC[C@@]3(C)O[C@H]3[C@H]3OC(=O)C(=C)[C@@H]3CC1)=C\CC[C@@]1(C)O[C@@H]21
active: [1] -39.5% | [4] 9.87% | [5] -50.2% | [6] -75.8% | [8] -21.9% | [9] -72.3% | [11] 2.89% | [12] -13.7% | [13] -52.1% | [14] -95.3% | [17] -15.1% | [18] -13.7% | [19] -12%
inactive: [2] 80.5% | [3] 86.9% | [7] 71.1% | [10] 20.1% | [15] 24.2% | [16] 62.7%

O=C(Nn1c2c(sc1=NCc1ccccc1)C(=O)c1ccccc1C2=O)c1cc2ccc1CCc1ccc(cc1)CC2
active: [12] 5.52%
inactive: [1] 66.3% | [2] 106% | [3] 77.5% | [4] 74.9% | [5] 127% | [6] 52.9% | [7] 80% | [8] 82.7% | [9] 106% | [10] 88.8% | [11] 48.8% | [13] 40.4% | [14] 60.3% | [15] 58.6% | [16] 94.8% | [17] 87.5% | [18] 52.6% | [19] 19.3%
